The record followed here is PubChem BioAssay (NCATS).

A number with no mark means an inactive call. Inconclusive results are not listed. The source made the active and inactive calls. Unless noted, the call rests on the fitted dose curve; in most records, active means well fitted curve in the direction sought with a large enough effect; inconclusive means small, poorly fitted or top-dose-only effect, or another doubt; inactive means no such curve, though single readings can be large; an effect the other way counts as inactive or inconclusive.

Test [1] is described as follows: AP1 Signaling Pathway (AID 357; active means well fitted curve in either direction with a large enough effect, not every such curve was filed as active; further: on the % scale 0 is the no-effect control and ±100 the full control effect). Particulars: ME-180 AP-1-bla reporter, EGF-induced, beta-lactamase ratio, 5 h; at 17.2 µM (top of the series) unless noted. In a few lines: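 Cells are seeded overnight, exposed to compound titrations and an EC50 level of EGF for 5 hours at 37 °C, then loaded with CCF4 dye for 2.5 hours. Beta-lactamase activity under the AP-1 element is read as a blue/green ratio.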

The nature of test [2]: NFAT Signaling Pathway (AID 444; active means well fitted curve in either direction with a large enough effect, not every such curve was filed as active;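 further: carbachol stimulus at about its EC50 of 1 µM final; on the % scale 0 is the no-effect control and ±100 the full control effect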). As to conditions: Jurkat NFAT-bla M1, carbachol, beta-lactamase ratio, 5 h; at 17.2 µM (top of the series) unless noted. Put shortly:
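Jurkat cells with NFAT-driven β-lactamase reporter and co-expressed M1 receptor, stimulated with carbachol (final 1 uM, ~EC50), compound titration, 5 h at 37 °C. CCF4 loaded 1 h at RT; 460/530 nm ratio gave %activity and AC50.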

A short description of test [3]: Stat Signaling Pathway (AID 446; active means well fitted curve in either direction with a large enough effect, not every such curve was filed as active;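 further: ME-180 cervical cancer cells given 40 pM IL-6 alongside compound; SIE-controlled beta-lactamase reporter measured as 460/530 nm FRET emission ratio; on the % scale 0 is the no-effect control and ±100 the full control effect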). In a few lines: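 ME-180 cells carrying a SIE-driven beta-lactamase reporter are stimulated with 40 pM IL-6 for 5 h at 37C in the presence of compound. The 460/530 nm FRET substrate ratio is read after 2.5 h at RT. Data are normalised to 300 pM IL-6 and to 125 nM JAK inhibitor controls.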
Test [4] deals with Glucocorticoid receptor (Homo sapiens) (UniProt P04150). Description: GR-GFP Redistribution (AID 450;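 active means compounds whose dose series gives a full or clear partial fitted curve of increased nuclear translocation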; further: potency means the concentration at half of the fitted maximal effect). Particulars: U2OS GR-GFP nuclear translocation, laser cytometry, 2 h.
Chain of Glucocorticoid receptor (Homo sapiens) (P04150 whole entry, looked up): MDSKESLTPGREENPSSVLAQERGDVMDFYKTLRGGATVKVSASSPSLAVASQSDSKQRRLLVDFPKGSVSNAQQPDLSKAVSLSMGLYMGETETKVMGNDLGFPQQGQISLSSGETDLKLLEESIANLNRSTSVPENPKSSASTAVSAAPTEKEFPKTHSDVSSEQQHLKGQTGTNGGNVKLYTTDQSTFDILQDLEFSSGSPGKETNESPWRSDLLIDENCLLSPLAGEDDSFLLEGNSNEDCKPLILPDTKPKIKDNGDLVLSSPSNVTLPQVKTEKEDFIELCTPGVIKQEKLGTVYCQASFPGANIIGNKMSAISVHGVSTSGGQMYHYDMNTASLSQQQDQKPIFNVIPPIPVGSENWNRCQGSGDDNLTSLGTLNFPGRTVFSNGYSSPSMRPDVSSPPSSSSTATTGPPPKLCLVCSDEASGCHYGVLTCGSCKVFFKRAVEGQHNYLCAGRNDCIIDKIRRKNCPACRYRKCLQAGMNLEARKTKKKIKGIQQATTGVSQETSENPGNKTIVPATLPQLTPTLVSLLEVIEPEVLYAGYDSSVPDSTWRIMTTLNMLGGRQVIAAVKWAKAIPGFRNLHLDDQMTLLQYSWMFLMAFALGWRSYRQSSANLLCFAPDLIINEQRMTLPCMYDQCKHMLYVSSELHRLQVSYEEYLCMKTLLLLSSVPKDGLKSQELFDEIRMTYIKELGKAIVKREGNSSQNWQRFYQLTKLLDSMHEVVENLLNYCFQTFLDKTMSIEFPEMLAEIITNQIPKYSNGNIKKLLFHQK
The target is the same in test [5]. Description: GR-EFC Redistribution (AID 451; calls by dose curve; further: potency means the concentration at half of the fitted maximal effect). As to conditions: CHO-K1 GR-EFC translocation, beta-gal luminescence, 2 h. Put shortly:
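CHO-K1 cells expressing nuclear EA and GR-ED fragments of b-gal; compounds titrated up to 46 uM final, 2 h at 37 C. GR nuclear translocation read as complemented b-gal luminescence after 1 h RT detection.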

For test [6], the target named is 3',5'-cyclic-AMP phosphodiesterase 4B (Homo sapiens) (UniProt Q07343). Nature of the test: qHTS Assay for Inhibitors of PDE-IV (AID 607; active means well fitted activation curve with a large enough effect in the main read-out, with a control signal flat, not every such curve was filed as active; further: % of control where 0% means no effect). In a few lines:
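HEK293 ACTOne cells with CNG channel (1000/well), endogenous PDE4; membrane potential dye, compounds up to 22.9 uM final. Fluorescence Ex 535/Em 590; RO 20-1724 (100 uM final) as reference.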
Background: In qHTS, concentration-response curves come from the screen itself.

The target of test [7] is Guanine nucleotide-binding protein G(i) subunit alpha-1 (Homo sapiens) (UniProt P63096). Description: qHTS Assay for Inhibitors of RGS12 GoLoco Motif Activity (Green Fluorophore) (AID 879).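 Further: 0% = labeled peptide with Gαi1 and full inhibition = labeled peptide alone without protein; negative values mean loss of peptide binding seen as reduced polarization.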 In a few lines: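 Fluorescence polarization assay: 50 nM Gαi1 with 10 nM FITC-labeled RGS12 GoLoco peptide in 10 mM Tris pH 7.5, 150 mM NaCl, 0.1 mM GDP, 0.05% NP40, 10 min at room temperature with compound.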
Chain of Guanine nucleotide-binding protein G(i) subunit alpha-1 (Homo sapiens) (P63096 whole entry, looked up): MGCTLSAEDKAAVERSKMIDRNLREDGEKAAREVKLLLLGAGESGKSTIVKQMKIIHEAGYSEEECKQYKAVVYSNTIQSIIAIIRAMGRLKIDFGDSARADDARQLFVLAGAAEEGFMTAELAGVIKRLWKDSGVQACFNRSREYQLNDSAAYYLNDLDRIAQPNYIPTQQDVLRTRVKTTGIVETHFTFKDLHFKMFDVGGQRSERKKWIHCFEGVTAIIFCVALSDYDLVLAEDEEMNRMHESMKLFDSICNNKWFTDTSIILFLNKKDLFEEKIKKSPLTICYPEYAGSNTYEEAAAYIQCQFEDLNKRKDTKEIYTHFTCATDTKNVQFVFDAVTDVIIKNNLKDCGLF

Test [8] has as its target Cytochrome P450 2D6 (Homo sapiens) (UniProt P10635). Nature of the test: qHTS Assay for Inhibitors and Substrates of Cytochrome P450 2D6 (AID 891). Further: potency means the concentration at half of the fitted maximal effect; nearly all actives have a fitted effect of over 60% in size. In a few lines: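 Human CYP2D6 (5 nM) with 30 uM Luciferin-ME EGE (at Km) in 100 mM KPO4, compound preincubated 10 min, then NADPH regeneration system for 60 min at room temperature. Luciferin read by luminescence; normalized to 1.43 uM quinidine.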

For test [9], the target named is Pyruvate kinase (Leishmania mexicana) (UniProt Q27686). Nature of the test: qHTS Validation Assay for Inhibitors of Leishmania Mexicana Pyruvate Kinase (AID 945).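 Further: 0% = DMSO only neutral control wells.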 In a few lines:
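qHTS eight-point titrations against 0.2 nM LmPYK (E451W) in imidazole buffer pH 7.2 with 0.5 mM PEP, 0.1 mM ADP; 1 h, room temperature. Readout: PKLight luminescence, normalized to neutral DMSO wells.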

Test [10] concerns the target Pyruvate kinase PKM (Homo sapiens) (UniProt P14618). Nature of the test: qHTS Assay for Activators of Human Muscle Pyruvate Kinase (AID 954; active means well fitted curve in the direction sought with a large enough effect, not every such curve was filed as active;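 further: 0% = uninhibited enzyme and -100% = no enzyme or full thiadiazolimine inhibition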). Put shortly:
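Purified human PKM2 (0.1 nM) with 0.5 mM PEP (Km) and 0.1 mM ADP in 50 mM imidazole pH 7.2, KCl, MgCl2, 1 h at room temperature; ATP formed read by coupled luciferase luminescence. Normalized to no-enzyme/110 uM thiadiazolimine inhibition; 0.3 nM enzyme column for activation.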

Test [11] concerns the target Alpha-galactosidase (Coffea arabica) (UniProt Q42656). Nature of the test: Counterscreen for Glucocerebrosidase Inhibitors: qHTS Assay for Coffee Bean alpha-Galactosidase at pH 4.5 (AID 957).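 Further: plate controls were enzyme alone for no effect and no enzyme for full effect.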 In a few lines: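 Coffee bean enzyme (2 nM) with 80 uM 4-methylumbelliferyl alpha-D-galactopyranoside in 50 mM citric acid, 0.005% Tween-20, pH 4.5, 20 min at room temperature; compounds 0.7 nM–77 uM. Stopped at pH 10, fluorescence 365/440 nm; AC50 from Hill fits.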
(Counterscreens check selectivity or assay interference.)

Test [12] addresses Alpha-galactosidase A (Homo sapiens) (UniProt P06280). Description: Counterscreen for Glucocerebrosidase Inhibitors: qHTS Assay for Human alpha-Galactosidase at pH 4.5 (AID 992). Further: 0% is about no effect. Put shortly: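 Human enzyme (2 nM) with 80 uM 4-methylumbelliferyl alpha-D-galactopyranoside in 50 mM citric acid, 0.005% Tween-20, pH 4.5, 20 min at room temperature. Compounds 0.7 nM–77 uM; fluorescence Ex 365/Em 440 after pH 10 stop; AC50 from Hill fits.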

The target in test [13] is alpha-glucosidase (Oryza sativa, rice) (UniProt Q653V4). Nature of the test: Counterscreen for Glucocerebrosidase Inhibitors: qHTS Assay for Rice alpha-Glucosidase at pH 5.0 (AID 997).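 Further: 0% = full activity with enzyme and -100% = basal without enzyme.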 In a few lines:
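Rice alpha-glucosidase (4 nM final) with 400 uM 4-methylumbelliferyl-alpha-D-glucopyranoside in citrate buffer pH 5.0, 20 min at room temperature, stopped at pH 10; fluorescence 365/440 nm, compounds 0.7 nM–77 uM, AC50 from Hill fits.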

The target in test [14] is Alpha-galactosidase (Coffea arabica) (UniProt Q42656). Description: Counterscreen for Glucocerebrosidase Inhibitors: qHTS Assay for Coffee Bean alpha-Galactosidase at pH 5.9 (AID 998).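 Further: plate controls were uninhibited enzyme for no effect and no-enzyme basal signal for full effect.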 Put shortly: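 Green coffee bean enzyme (2 nM) with 4-methylumbelliferyl alpha-D-galactopyranoside (80 uM) in 50 mM citric acid, 0.005% Tween-20, pH 5.9, 20 min at room temperature; compounds 0.7 nM–77 uM. Stopped at pH 10, fluorescence Ex365/Em440; Hill-fit AC50.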
Chain of Alpha-galactosidase (Coffea arabica) (Q42656 whole entry, looked up): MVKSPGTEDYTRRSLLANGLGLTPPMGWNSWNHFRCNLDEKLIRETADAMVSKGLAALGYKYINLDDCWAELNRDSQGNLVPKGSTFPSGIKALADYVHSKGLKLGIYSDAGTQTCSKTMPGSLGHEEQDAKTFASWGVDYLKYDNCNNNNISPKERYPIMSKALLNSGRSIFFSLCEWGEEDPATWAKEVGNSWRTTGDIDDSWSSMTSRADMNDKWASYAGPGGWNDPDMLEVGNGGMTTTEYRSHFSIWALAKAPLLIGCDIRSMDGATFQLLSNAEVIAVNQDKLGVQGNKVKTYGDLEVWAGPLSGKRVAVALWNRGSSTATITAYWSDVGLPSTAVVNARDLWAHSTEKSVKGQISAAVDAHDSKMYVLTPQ

Test [15] is described as follows: qHTS Assay for Identification of Small Molecule Agonists for Thrombopoietin (TPO) Signaling Pathway (AID 917). Further: on the % scale 0 is the no-effect control and ±100 the full control effect. In a few lines: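 Murine Ba/F3 cells stably expressing human TPO receptor and a Glycoprotein IIb promoter–luciferase reporter were IL-3-starved overnight, then treated with compounds plus TPO (26 pM final, its EC50) for 24 hrs at 37 C; luminescence was read.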

Chain of Pyruvate kinase PKM (Homo sapiens) (P14618 whole entry, looked up): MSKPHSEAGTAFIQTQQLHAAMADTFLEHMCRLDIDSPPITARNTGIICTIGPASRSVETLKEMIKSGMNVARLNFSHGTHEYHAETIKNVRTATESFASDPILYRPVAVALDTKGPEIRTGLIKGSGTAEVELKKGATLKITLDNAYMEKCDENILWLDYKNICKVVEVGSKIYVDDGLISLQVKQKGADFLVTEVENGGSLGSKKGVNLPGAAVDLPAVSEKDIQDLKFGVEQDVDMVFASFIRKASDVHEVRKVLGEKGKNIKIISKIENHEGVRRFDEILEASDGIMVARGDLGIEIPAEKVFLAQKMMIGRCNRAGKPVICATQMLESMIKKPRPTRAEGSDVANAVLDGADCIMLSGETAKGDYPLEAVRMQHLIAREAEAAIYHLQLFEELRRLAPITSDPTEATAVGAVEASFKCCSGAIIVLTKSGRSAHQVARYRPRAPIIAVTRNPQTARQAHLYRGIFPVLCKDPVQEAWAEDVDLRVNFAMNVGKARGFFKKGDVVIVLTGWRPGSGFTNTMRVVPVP
Chain of Alpha-galactosidase A (Homo sapiens) (P06280 whole entry, looked up): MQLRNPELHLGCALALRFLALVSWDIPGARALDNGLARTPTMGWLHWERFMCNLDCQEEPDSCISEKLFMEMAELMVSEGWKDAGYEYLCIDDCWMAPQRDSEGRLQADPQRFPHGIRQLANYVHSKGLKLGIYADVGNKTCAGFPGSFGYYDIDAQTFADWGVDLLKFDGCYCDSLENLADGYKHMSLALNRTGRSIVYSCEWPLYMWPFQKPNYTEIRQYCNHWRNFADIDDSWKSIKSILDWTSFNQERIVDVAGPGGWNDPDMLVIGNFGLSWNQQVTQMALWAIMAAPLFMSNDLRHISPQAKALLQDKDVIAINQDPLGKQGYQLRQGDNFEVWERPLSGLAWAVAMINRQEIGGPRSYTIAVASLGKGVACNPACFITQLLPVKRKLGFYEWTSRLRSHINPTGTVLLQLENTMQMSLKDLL
Chain of 3',5'-cyclic-AMP phosphodiesterase 4B (Homo sapiens) (Q07343 whole entry, looked up): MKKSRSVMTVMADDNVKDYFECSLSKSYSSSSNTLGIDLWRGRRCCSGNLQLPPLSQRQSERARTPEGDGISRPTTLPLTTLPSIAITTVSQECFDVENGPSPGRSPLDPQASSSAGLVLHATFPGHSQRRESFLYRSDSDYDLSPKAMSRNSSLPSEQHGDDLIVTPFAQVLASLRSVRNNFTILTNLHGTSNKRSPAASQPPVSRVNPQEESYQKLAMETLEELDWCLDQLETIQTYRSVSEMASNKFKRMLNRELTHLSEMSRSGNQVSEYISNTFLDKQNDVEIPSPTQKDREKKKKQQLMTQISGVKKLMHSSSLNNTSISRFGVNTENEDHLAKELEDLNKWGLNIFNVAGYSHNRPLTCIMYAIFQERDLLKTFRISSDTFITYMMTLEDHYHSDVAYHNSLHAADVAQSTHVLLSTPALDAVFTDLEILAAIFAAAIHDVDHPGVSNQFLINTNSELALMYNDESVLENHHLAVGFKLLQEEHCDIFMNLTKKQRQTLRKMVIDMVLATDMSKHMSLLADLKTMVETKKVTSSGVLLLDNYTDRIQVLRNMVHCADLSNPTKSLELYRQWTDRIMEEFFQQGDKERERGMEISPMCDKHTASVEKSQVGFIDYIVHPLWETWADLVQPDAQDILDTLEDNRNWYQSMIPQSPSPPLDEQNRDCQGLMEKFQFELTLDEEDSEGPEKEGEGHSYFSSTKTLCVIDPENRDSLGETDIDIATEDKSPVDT
Chain of Pyruvate kinase (Leishmania mexicana) (Q27686 2-499 E452W): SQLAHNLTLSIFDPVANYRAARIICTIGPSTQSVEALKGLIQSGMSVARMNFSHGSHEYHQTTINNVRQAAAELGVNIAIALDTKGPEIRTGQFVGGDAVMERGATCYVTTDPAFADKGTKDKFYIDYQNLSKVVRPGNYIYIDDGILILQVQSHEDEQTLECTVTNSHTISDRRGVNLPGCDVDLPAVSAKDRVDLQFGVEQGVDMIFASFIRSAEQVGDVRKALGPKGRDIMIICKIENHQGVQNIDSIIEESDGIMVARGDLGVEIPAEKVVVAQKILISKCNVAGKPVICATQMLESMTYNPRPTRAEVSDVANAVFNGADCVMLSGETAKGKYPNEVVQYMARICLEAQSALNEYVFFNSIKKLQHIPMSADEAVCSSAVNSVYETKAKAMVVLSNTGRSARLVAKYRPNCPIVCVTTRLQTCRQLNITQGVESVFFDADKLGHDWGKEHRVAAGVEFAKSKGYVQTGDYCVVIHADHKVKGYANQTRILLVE
Chain of Cytochrome P450 2D6 (Homo sapiens) (P10635 whole entry, looked up): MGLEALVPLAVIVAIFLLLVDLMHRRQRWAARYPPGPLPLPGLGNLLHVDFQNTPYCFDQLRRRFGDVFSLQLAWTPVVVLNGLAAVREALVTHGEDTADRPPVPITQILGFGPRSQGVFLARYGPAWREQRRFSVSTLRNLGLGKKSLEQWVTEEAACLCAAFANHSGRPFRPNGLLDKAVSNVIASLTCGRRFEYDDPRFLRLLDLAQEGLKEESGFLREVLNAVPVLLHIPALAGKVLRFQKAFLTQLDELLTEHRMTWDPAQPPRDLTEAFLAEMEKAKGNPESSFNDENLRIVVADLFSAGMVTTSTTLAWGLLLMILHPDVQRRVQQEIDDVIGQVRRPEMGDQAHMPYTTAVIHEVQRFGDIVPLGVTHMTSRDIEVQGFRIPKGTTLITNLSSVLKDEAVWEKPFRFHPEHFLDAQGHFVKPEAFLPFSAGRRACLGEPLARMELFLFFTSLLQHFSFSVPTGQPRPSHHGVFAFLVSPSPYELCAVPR

`COc1ccc2c(c1)[C@]13CCCC[C@@H]1[C@H](C2)N(C)CC3`: the figures for the activity change, negative = inhibition in test [1] and in test [2] were 12% [at 38 µM] and -11.7% [at 38 µM], respectively. Further, the compound was called inactive in test [3], in test [6], in test [10], in [11], in [12] and in [13]. Further, the outcome in [14] was inactive. The Potency in test [4] was > 46 µM; in [5], > 46 µM; in test [8], 2.51 µM (active). Also, the Potency entry in [7] and in test [9] was “inactive” each time.

Consider `CCOC(C(=O)OCC(O)CN(CC)CC)(c1ccccc1)c1ccccc1` (stereo unspecified), for which, in test [1], the activity change, negative = inhibition is 4.62%. The compound was classed as inactive in [3].

Turning to `CCCCCCn1c(O)c(C=NC2CCN(Cc3ccccc3)CC2)c(=O)[nH]c1=O`, the activity change, negative = inhibition in [1] was -7.92%. The outcome in [3] was inactive.

In the case of `C=CCN1CC[C@]23c4c5ccc(O)c4O[C@@H]2C(=O)CC[C@@]3(O)[C@H]1C5`, the results for the activity change, negative = inhibition in test [1] and in [2] were 3.28% [at 38 µM] and -0.768% [at 38 µM], respectively. Moreover, the compound was called inactive in test [3], in test [6], in test [15], in [10], in [11] and in test [12]. In addition, the call in test [13] and in [14] was inactive. In addition, the Potency entry in test [7] and in test [9] was “inactive” throughout.

On to `CCC(=NCCOc1ccc(Cl)cc1)c1c(O)n(C)c(=O)n(C)c1=O`, for which, in [1], the activity change, negative = inhibition was -1.65%. The call in test [3] was inactive. The Potency in test [4] was > 20.6 µM.

`Cn1c(O)c(C=NC2CCN(Cc3ccccc3)CC2)c(=O)n(C)c1=O`: in test [1], the activity change, negative = inhibition is -11.6%. The compound was classed as inactive in test [3]. For the same compound, the Potency in test [4] is > 20.6 µM.
